Laboratory results: the supplement of paper PMC11732987, “Enantioselective OTUD7B fragment discovery through chemoproteomics screening and high-throughput optimisation” (Communications Chemistry, 2025)

Legend:
Assay in all cases: log2 ratio of Biotin-Ahx-Ub-VS probe labelling (fragment/DMSO); higher = less target engagement (more negative = stronger competition), active = hit call of the paper (q ≤ 0.05, log2 ratio ≤ -1)
Conditions in all cases: compound concentration: 200 uM; treatment time: 3 h
[1] = target: USP34 (UniProt Q70CQ2)
How it was run: (§1)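 HEK293T lysate, 495 µg per sample in Tris/CHAPS/IGEPAL buffer with protease inhibitors, was treated in triplicate with fragment at 200 µM or vehicle for 3 h and then with Biotin-Ahx-Ub-VS at 0.5 µM final for 1 h. Labelled DUBs were NeutrAvidin-enriched, digested with LysC and trypsin, and run by diaPASEF LC-MS/MS. Spectronaut label-free quantities were global-median-normalised, and values are average log2 fragment/vehicle ratios by unpaired t-test on proteins with ≥2 unique peptides.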

[2] = target: T1, USP36 (UniProt Q9P275)
T1 sequence (whole entry): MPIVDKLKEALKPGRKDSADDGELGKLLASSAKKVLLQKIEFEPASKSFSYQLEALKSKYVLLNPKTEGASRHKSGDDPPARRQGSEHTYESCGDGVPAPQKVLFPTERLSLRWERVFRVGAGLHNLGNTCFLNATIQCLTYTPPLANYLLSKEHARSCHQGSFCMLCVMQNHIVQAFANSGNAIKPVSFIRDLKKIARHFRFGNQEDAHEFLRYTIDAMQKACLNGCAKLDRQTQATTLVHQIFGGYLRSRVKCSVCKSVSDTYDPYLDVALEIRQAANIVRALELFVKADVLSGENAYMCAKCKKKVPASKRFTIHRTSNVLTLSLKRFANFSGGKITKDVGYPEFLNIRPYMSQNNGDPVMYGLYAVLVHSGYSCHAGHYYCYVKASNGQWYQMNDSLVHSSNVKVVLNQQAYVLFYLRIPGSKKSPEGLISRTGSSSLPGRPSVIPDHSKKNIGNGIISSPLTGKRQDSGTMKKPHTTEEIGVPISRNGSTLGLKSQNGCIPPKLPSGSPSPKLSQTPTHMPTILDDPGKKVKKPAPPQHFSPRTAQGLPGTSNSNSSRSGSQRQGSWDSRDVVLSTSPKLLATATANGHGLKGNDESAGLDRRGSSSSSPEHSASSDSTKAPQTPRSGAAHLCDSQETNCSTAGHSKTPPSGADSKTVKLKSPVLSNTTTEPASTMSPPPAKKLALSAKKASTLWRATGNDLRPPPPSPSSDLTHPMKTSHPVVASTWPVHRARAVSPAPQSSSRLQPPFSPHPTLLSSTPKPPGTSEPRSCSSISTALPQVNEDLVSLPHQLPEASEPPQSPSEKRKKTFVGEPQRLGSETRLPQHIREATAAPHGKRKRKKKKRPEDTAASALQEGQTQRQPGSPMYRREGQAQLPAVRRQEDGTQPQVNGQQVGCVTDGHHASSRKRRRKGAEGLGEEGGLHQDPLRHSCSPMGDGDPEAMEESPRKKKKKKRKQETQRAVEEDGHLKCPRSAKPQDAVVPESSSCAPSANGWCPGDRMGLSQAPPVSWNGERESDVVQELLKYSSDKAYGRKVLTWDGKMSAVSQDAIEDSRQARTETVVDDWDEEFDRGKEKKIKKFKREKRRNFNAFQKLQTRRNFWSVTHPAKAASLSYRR
How it was run: as §1

[3] = target: T2, USP38 (UniProt Q8NB14)
T2 sequence (whole entry): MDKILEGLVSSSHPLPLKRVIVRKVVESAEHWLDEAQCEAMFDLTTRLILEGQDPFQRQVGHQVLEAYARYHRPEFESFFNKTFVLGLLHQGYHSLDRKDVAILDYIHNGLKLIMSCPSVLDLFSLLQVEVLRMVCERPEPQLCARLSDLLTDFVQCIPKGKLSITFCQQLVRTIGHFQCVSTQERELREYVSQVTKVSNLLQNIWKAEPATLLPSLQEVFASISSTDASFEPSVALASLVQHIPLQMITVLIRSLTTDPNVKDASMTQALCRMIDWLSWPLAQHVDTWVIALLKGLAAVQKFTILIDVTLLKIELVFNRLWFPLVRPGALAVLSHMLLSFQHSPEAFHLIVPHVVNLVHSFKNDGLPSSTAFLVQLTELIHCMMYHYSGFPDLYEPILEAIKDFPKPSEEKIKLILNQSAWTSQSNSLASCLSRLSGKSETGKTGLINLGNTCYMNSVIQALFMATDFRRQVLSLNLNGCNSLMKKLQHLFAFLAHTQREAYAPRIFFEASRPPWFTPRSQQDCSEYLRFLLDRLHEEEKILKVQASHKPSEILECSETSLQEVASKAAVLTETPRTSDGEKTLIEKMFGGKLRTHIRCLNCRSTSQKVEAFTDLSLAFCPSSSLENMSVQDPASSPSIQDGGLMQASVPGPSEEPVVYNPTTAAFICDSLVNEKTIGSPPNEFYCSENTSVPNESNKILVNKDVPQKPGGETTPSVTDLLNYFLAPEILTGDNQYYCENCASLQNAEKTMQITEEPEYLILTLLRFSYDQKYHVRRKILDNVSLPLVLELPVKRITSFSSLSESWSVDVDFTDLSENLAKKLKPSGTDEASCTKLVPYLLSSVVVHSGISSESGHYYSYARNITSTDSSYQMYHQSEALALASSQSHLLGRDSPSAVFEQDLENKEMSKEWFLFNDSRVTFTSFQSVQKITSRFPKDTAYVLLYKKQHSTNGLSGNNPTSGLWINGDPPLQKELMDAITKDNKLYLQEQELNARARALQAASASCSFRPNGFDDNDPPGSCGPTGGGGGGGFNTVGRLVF
How it was run: as §1

[4] = target: T3, USP39 (UniProt Q53GS9)
T3 sequence (whole entry): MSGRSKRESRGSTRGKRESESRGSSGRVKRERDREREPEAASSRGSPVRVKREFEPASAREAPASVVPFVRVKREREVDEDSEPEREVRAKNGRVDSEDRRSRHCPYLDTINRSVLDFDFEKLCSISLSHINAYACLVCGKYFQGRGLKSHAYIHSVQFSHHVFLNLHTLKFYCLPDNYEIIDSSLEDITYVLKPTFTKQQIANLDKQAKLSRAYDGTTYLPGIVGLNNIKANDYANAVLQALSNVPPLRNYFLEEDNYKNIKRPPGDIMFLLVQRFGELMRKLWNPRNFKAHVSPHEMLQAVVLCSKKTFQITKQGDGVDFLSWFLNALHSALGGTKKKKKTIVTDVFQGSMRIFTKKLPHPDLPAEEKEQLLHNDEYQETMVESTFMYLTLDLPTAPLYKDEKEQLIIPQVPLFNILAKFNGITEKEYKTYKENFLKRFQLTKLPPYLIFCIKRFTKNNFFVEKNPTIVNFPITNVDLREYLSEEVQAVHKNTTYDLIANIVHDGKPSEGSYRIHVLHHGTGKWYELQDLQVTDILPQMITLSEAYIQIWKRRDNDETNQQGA
How it was run: as §1

[5] = target: T4, USP4 (UniProt Q13107)
T4 sequence (whole entry): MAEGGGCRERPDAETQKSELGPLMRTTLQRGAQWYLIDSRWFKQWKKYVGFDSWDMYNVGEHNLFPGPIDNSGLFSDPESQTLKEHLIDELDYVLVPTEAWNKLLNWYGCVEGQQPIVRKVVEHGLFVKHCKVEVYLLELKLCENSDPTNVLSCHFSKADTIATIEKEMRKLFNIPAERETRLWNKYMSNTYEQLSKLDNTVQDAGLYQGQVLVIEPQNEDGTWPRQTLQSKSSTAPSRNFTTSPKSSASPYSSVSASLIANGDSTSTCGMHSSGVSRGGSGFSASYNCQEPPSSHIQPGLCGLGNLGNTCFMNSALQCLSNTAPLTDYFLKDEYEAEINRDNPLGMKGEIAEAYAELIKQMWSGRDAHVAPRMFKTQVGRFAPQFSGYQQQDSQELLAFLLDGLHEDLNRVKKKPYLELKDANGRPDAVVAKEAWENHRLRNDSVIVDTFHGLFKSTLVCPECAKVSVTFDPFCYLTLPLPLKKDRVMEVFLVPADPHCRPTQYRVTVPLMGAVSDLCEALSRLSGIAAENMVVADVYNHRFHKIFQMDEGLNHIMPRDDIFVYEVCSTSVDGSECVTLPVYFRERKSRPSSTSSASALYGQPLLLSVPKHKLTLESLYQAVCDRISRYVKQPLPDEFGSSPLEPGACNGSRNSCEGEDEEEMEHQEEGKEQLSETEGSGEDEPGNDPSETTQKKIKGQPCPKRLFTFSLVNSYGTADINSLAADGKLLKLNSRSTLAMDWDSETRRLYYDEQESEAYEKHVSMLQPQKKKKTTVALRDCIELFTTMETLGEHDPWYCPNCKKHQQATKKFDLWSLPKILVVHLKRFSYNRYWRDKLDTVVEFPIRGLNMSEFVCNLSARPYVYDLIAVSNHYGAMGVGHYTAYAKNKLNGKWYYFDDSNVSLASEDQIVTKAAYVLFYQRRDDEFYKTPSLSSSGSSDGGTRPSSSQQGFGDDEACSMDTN
How it was run: as §1

Measured: log2 ratio of Biotin-Ahx-Ub-VS probe labelling

USP34, sequence (Q70CQ2 whole entry, the tested form may be a part): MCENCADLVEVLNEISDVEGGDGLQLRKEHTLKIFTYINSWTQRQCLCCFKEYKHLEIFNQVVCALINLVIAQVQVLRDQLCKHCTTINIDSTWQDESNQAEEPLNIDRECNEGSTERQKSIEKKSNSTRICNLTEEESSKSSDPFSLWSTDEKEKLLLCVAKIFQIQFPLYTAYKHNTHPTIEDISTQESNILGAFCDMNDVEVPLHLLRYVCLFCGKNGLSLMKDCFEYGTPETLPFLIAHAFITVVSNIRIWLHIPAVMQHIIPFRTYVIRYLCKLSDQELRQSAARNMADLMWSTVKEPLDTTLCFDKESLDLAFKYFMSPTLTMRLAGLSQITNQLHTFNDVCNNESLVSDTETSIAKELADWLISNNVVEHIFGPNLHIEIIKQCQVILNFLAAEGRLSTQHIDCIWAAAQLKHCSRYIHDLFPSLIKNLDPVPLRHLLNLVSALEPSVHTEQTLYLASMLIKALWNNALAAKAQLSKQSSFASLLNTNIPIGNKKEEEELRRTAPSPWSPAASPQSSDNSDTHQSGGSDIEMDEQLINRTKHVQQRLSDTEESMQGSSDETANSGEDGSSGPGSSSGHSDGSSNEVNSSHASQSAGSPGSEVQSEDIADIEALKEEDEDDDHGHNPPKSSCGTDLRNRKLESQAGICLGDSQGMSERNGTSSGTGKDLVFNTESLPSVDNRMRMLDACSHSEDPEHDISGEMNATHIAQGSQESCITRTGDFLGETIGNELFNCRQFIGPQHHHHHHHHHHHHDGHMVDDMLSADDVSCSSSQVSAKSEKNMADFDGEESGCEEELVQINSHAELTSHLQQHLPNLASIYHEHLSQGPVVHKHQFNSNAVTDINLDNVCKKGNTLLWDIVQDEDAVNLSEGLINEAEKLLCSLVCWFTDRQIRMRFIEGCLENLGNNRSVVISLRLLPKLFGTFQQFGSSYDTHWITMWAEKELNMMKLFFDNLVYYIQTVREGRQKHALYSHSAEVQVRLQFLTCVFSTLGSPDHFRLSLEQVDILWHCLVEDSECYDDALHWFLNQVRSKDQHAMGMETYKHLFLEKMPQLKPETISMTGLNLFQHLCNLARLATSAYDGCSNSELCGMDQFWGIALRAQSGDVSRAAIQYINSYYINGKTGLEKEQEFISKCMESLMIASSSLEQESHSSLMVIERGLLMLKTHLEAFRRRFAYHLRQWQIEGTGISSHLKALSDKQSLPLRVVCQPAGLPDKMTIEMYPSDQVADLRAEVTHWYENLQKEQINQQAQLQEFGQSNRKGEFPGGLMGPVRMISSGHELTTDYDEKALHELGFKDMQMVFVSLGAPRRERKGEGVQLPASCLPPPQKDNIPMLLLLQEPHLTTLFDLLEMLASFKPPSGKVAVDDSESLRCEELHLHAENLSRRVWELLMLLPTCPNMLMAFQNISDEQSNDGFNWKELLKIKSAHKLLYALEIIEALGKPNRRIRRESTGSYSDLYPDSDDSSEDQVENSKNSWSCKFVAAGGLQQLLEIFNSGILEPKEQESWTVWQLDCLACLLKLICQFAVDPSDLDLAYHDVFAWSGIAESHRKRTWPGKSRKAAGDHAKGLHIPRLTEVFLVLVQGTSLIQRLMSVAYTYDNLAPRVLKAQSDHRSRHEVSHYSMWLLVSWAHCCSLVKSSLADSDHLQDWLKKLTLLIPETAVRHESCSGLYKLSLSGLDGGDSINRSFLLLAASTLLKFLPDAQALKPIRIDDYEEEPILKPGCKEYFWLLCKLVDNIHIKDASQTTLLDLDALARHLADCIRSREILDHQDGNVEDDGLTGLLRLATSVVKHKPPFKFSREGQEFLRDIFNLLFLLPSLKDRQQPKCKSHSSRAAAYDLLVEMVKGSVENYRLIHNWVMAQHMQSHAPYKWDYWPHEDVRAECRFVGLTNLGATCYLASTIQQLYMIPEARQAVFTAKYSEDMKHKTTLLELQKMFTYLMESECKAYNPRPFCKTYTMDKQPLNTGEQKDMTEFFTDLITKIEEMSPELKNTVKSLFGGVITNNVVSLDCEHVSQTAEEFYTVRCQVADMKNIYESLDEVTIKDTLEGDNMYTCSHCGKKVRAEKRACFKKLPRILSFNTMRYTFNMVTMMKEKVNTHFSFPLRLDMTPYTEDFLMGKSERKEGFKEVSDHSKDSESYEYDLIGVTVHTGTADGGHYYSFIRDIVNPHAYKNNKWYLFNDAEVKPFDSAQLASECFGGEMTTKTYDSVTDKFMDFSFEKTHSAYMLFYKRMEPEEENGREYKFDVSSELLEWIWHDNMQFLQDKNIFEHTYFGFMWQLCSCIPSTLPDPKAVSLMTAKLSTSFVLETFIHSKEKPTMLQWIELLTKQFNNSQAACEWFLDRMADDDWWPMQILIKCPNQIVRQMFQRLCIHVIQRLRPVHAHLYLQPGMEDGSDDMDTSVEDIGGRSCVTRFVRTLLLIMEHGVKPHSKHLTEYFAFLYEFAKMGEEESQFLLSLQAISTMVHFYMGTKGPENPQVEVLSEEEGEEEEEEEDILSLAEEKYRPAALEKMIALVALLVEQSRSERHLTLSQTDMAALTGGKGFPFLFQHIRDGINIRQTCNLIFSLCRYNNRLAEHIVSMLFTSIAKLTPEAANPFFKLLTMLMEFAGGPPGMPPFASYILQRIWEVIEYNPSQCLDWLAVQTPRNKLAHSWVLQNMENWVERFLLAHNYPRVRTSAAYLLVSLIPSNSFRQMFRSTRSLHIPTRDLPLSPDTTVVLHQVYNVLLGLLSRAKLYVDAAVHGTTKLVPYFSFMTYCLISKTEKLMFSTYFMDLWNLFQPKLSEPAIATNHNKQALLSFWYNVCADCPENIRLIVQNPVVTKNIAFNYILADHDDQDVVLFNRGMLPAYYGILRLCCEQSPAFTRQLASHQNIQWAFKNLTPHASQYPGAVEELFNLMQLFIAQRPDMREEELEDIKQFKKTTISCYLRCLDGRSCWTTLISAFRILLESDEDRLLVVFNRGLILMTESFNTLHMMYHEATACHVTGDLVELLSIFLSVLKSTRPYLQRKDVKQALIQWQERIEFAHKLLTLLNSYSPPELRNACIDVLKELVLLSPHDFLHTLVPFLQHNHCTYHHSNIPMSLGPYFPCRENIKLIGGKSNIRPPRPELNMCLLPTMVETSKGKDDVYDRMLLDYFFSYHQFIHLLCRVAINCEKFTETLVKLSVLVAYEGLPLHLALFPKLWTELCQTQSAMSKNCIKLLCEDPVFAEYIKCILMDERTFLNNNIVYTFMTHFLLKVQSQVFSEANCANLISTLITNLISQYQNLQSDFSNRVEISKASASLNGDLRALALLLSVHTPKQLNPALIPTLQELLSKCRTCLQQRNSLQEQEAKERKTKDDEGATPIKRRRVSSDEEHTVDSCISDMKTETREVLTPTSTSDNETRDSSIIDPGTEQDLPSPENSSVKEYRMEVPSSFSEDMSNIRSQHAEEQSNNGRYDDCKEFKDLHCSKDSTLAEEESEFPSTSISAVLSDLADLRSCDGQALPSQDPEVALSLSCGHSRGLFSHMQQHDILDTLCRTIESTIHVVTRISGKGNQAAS

O=C(CCl)Nc1nc(-c2cccs2)cs1
inactive: [1] -0.754 | [2] -0.271 | [3] -0.092 | [4] 0.197 | [5] -0.0279
